Measurements from article PMC4336329 (PLoS ONE, 2015).
Out of some 310,000 compounds screened, about 14,000 (4.5%) showed an effect of 50% or more. The effect is printed as a negative number. The list comes from a sample in which strong results are over-represented; it also holds similar structures and randomly drawn compounds.
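Also: peak tail current of the secondary pulse compared with the same well before compound.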

These compounds were tested against human ether-à-go-go-related gene (hERG) potassium channel (human, UniProt Q12809) (assay: primary screen, population patch clamp on CHO cells stably expressing hERG; higher = less effect of the substance).
Chain of human ether-à-go-go-related gene (hERG) potassium channel (Q12809 whole entry, looked up): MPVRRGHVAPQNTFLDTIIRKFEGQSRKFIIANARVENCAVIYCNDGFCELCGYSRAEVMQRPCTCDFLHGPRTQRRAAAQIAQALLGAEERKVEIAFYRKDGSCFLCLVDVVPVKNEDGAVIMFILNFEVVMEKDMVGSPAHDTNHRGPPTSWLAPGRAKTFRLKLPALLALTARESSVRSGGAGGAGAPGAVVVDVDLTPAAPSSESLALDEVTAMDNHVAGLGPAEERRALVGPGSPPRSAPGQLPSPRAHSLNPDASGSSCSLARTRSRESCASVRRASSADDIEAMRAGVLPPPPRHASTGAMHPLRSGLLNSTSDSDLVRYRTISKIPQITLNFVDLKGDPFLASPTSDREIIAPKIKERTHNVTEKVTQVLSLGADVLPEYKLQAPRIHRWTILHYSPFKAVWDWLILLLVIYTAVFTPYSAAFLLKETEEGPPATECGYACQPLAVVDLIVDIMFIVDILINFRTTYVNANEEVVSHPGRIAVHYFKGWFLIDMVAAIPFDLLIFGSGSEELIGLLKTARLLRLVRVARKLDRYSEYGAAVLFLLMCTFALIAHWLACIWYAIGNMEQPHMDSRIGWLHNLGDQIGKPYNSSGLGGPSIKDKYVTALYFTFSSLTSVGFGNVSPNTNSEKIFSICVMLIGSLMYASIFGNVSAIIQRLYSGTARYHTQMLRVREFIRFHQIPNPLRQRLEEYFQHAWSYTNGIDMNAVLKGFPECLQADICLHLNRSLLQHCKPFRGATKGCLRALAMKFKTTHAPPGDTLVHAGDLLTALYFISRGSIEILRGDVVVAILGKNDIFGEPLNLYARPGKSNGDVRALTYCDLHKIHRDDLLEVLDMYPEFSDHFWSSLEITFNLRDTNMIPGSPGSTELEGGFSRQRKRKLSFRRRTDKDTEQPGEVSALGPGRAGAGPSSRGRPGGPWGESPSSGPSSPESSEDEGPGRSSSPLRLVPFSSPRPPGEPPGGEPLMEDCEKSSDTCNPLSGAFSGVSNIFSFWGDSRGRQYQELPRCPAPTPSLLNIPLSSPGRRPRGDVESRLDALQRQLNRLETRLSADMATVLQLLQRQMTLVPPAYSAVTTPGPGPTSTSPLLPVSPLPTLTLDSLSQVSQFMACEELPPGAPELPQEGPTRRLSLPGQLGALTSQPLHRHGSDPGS
In the case of `COc1ccc(CCN(C)C2CCCN(S(=O)(=O)C(C)C)C2)cc1OC` (stereo not drawn), the “hERG current change (%, negative = inhibition) at 10uM” value is reported as -20.2%.
`Cc1ccc(CNC(=O)C2CCC(=O)N(Cc3ccc(Cl)cc3)C2)cc1F` (stereo not drawn) was tested, and the “hERG current change (%, negative = inhibition) at 10uM” value was -63.6%.
`CCOc1ccc(C(=O)Nc2ccc(N3CCN(C)CC3)cc2)cc1[N+](=O)[O-]` was tested, and the “hERG current change (%, negative = inhibition) at 10uM” value was -57.3%.
With `NC(N)=Nc1ccc2[nH]c3c(c2c1)C[C@@]1(O)[C@H]2Cc4ccc(O)c5c4[C@@]1(CCN2CC1CC1)[C@H]3O5.O=C(O)C(F)(F)F` the “hERG current change (%, negative = inhibition) at 10uM” value was 6.85%.
In the case of `CSc1ccc(CN2CCN(C(C)C)C(CCO)C2)cc1` (stereo not drawn), the “hERG current change (%, negative = inhibition) at 10uM” value is reported as -24%.
`CCNC(=O)CSc1nnc(-c2cc(-c3ccc(Cl)cc3)nc3ccccc23)o1` was tested, and the “hERG current change (%, negative = inhibition) at 10uM” value was -82.3%.
`CS(=O)(=O)N(CC(=O)N1CCN(Cc2ccccc2)CC1)c1ccc2c(c1)OCCO2` was tested, and the “hERG current change (%, negative = inhibition) at 10uM” value was -5.94%.
For `CCOc1ccc(N2C(=O)CC(Sc3nc(-c4cccs4)cc(C(F)(F)F)c3C#N)C2=O)cc1` (stereo not drawn), the “hERG current change (%, negative = inhibition) at 10uM” value was 10.2%.
With `CC(Oc1ccc(F)cc1)C(=O)Nc1cc(S(=O)(=O)N2CCOCC2)ccc1N1CCN(C)CC1` (stereo not drawn) the “hERG current change (%, negative = inhibition) at 10uM” value was -29.9%.
In the case of `CCNC(=S)Nc1ccc(Cc2nc3ccccc3[nH]2)cc1`, the “hERG current change (%, negative = inhibition) at 10uM” value is reported as 9.19%.
In the case of `COc1ccc(-c2noc(CCC(=O)NCCCN3CCN(c4ccc(F)cc4)CC3)n2)cc1`, the “hERG current change (%, negative = inhibition) at 10uM” value is reported as -67.4%.
With `Cc1ccc(C(=O)NCCN2CCOCC2)cc1S(=O)(=O)N1CCCCC1` the “hERG current change (%, negative = inhibition) at 10uM” value was -20.7%.
For `Cc1ccccc1S(=O)(=O)Cc1ccc(C(=O)NCCCN2CCCC(C)C2)o1` (stereo not drawn), the “hERG current change (%, negative = inhibition) at 10uM” value was -21.1%.
For `COc1ccc(NC(=O)CCN2CCN(c3ccc(F)cc3)CC2)cc1`, the “hERG current change (%, negative = inhibition) at 10uM” value was -33%.
For `O=C(COc1ccc(F)cc1)c1ccc2c(c1)CCCC2`, the “hERG current change (%, negative = inhibition) at 10uM” value was -5.65%.
With `O=C(c1ccc(NS(=O)(=O)c2ccccc2)cc1)N1CCCC1` the “hERG current change (%, negative = inhibition) at 10uM” value was -8.95%.
`Cc1ccc(NC(=O)Cn2nnc(C(=O)NCc3ccco3)c2N)c(C)c1` was tested, and the “hERG current change (%, negative = inhibition) at 10uM” value was 3.23%.
With `CCCCCCCN1C(Nc2ccccc2)=NC[C@@H]1Cc1ccccc1` the “hERG current change (%, negative = inhibition) at 10uM” value was -83.3%.
In the case of `CC1CCC(NC(=O)CNC(=O)c2cccs2)CC1` (stereo not drawn), the “hERG current change (%, negative = inhibition) at 10uM” value is reported as 7.33%.
`Cc1nn(CCC(=O)Nc2cccc(C#N)c2)c(C)c1S(=O)(=O)N1CCCCC1` was tested, and the “hERG current change (%, negative = inhibition) at 10uM” value was -1.67%.
In the case of `CC[C@]12CCCN3CCc4c(n(c5ccccc45)[C@](O)(C(=O)OC)C1)[C@@H]32`, the “hERG current change (%, negative = inhibition) at 10uM” value is reported as -72.4%.
In the case of `Cc1ccc(-c2nc(CN(C)C(C3CC3)C3CC3)c(C)o2)cc1`, the “hERG current change (%, negative = inhibition) at 10uM” value is reported as -56.6%.
For `Cc1ccc(S(=O)(=O)Cc2cc(F)c([N+](=O)[O-])cc2[N+](=O)[O-])cc1`, the “hERG current change (%, negative = inhibition) at 10uM” value was -14.3%.
`CCOC(=O)C1CCCN(Cc2ccc(OC)c(OCc3ccccc3)c2)C1` (stereo not drawn) was tested, and the “hERG current change (%, negative = inhibition) at 10uM” value was -46.1%.
For `O=C(CN1CCN(c2ccc(F)cc2)CC1)Nc1ccc(S(=O)(=O)N2CCOCC2)cc1`, the “hERG current change (%, negative = inhibition) at 10uM” value was 0.845%.
For `O=C(C[n+]1cc(Br)cc2ccccc21)c1ccc(Cl)cc1.[Br-]`, the “hERG current change (%, negative = inhibition) at 10uM” value was -49.8%.
For `CC(Cc1ccccc1)NCC(=O)Nc1cc(N(C)C)nc2ccccc12.O=C(O)C(=O)O` (stereo not drawn), the “hERG current change (%, negative = inhibition) at 10uM” value was -77.1%.
For `Cc1cccc(N2CCN(C(=O)COc3ccc4c(C)cc(=O)oc4c3C)CC2)c1C`, the “hERG current change (%, negative = inhibition) at 10uM” value was 13.6%.
In the case of `CC(C)n1cnnc1SCC(=O)Nc1cccc(S(=O)(=O)N(C)c2ccccc2)c1`, the “hERG current change (%, negative = inhibition) at 10uM” value is reported as -12.4%.
`O=C(OCc1ccc([N+](=O)[O-])cc1)c1ccccn1` was tested, and the “hERG current change (%, negative = inhibition) at 10uM” value was -28.2%.
In the case of `Nc1nc2ncc(C(=O)c3cc(F)ccc3O)cc2s1`, the “hERG current change (%, negative = inhibition) at 10uM” value is reported as -0.22%.
For `CCOC(=O)C1(O)CC(C)=NN1C(=O)c1cccc(Br)c1` (stereo not drawn), the “hERG current change (%, negative = inhibition) at 10uM” value was 25.9%.
With `O=C(/C=C/c1ccco1)NC(=S)Nc1ccc(O)c(-c2nc3ccccc3s2)c1` the “hERG current change (%, negative = inhibition) at 10uM” value was 13.2%.
With `CCOC(=O)CC(C)(C)/C(C)=N/Nc1ccc([N+](=O)[O-])cc1[N+](=O)[O-]` the “hERG current change (%, negative = inhibition) at 10uM” value was -24.5%.
In the case of `CCN(CC)CCN(Cc1cc2ccc(C)c(C)c2[nH]c1=O)C(=S)NCc1ccco1`, the “hERG current change (%, negative = inhibition) at 10uM” value is reported as -51.4%.
In the case of `Cc1cc(C(=O)NN=C2CCCCCCC2)c2ccccc2n1`, the “hERG current change (%, negative = inhibition) at 10uM” value is reported as 5.42%.
In the case of `CSc1cccc(NC(=O)c2cc(S(=O)(=O)N3CCc4ccccc43)cn2C)c1`, the “hERG current change (%, negative = inhibition) at 10uM” value is reported as -12.4%.
`CCCCNC(=O)Cn1cnc([N+](=O)[O-])n1` was tested, and the “hERG current change (%, negative = inhibition) at 10uM” value was 10.8%.
For `O=C(CCCOc1ccc(Cl)cc1Cl)N/N=C/c1cccc([N+](=O)[O-])c1`, the “hERG current change (%, negative = inhibition) at 10uM” value was 9.56%.
